The results in this text go back to PubChem BioAssay (NCI).

Some test systems named below: NCI-H23 lung; NCI-H226 lung; NCI-H322M lung; HOP-62 NSCLC; NCI-H460 lung; NCI-H522 lung; A549/ATCC NSCLC; 786-0 renal; COLO 205 colon; DU-145 prostate; K-562 leukemia; MALME-3M melanoma; MDA-MB-231 breast; RXF 393 renal; SF-268 CNS; SF-295 CNS; SF-539 CNS; UACC-257 melanoma; HCT-15 colon; M14 melanoma.
Holding throughout (assay): NCI-60 one-dose screen, 48 h (100 = growth as untreated, 0 = no growth, -100 = all killed)
What all share (details): 10 µM

This is part of a sample that, as a whole, favours compounds with a hit. Of some 83,000 tested, about 20% had one in any assay.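 Testing used 96-well plates and a 48-hour single-concentration exposure. Example: -40 means 40% of the starting cells died.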 Unmarked numbers belong to inactive results. The source made the active and inactive calls. Rule for the calls: active = growth percent below 10; inactive = the rest.

`O=C1Nc2ccc(Cl)cc2/C1=C\c1c(-c2ccc(Cl)cc2)nc2sc(C3CC3)nn12`: the growth in the assay with NCI-H23 lung was 67%; in the assay with NCI-H226 lung, 29.7%; with NCI-H322M lung it was 61.3%; in the assay with HOP-62 NSCLC, -0.353% (active); in the assay with NCI-H460 lung, 51.4%; in the assay on NCI-H522 lung, 42.9%. Also, the growth was 56.4% with A549/ATCC NSCLC; 31.8% in the assay with 786-0 renal; 71.9% in the assay with COLO 205 colon; 59.2% in the assay on DU-145 prostate; 76.1% in the assay on K-562 leukemia; 42% in the assay with MALME-3M melanoma. In addition, the growth in the assay on MDA-MB-231 breast was 43.7%; with RXF 393 renal, 21.1%; in the assay on SF-268 CNS it was 34%; in the assay with SF-295 CNS, 41.4%; with SF-539 CNS, 8.81% (active); in the assay with UACC-257 melanoma, 63.2%. Besides, the growth in the assay with HCT-15 colon was 77.6%.

For `Nc1ccc2c(c1)Cc1cc(N)c(Br)cc1-2`, the growth with NCI-H23 lung is 92.1%; in the assay with NCI-H226 lung, 106%; in the assay with NCI-H322M lung it was 113%; in the assay with HOP-62 NSCLC it was 93.4%; in the assay on NCI-H460 lung it was 97%; in the assay on NCI-H522 lung, 96.7%. Besides, the growth was 100% in the assay on A549/ATCC NSCLC; 120% with 786-0 renal; 107% with COLO 205 colon; 121% in the assay with DU-145 prostate; 99.7% in the assay with K-562 leukemia; 104% in the assay with MALME-3M melanoma. Moreover, the growth in the assay on MDA-MB-231 breast was 116%; in the assay on RXF 393 renal it was 111%; with SF-268 CNS, 109%; in the assay on SF-295 CNS, 76.8%; in the assay on SF-539 CNS, 83.1%; in the assay with UACC-257 melanoma, 109%. Further, the growth in the assay with HCT-15 colon was 97.3%.

Regarding `COc1ccc([N+](=O)[O-])c(C(=O)O)c1`, the growth in the assay with NCI-H23 lung was 105%; in the assay with NCI-H226 lung, 95%; in the assay with NCI-H322M lung, 93.4%; in the assay with HOP-62 NSCLC, 100%; with NCI-H460 lung it was 106%; in the assay on NCI-H522 lung it was 73.4%. Further, the growth in the assay with A549/ATCC NSCLC was 103%; with 786-0 renal, 101%; in the assay with COLO 205 colon, 102%; in the assay with DU-145 prostate, 112%; in the assay on K-562 leukemia, 88.6%; in the assay with MALME-3M melanoma it was 105%. Besides, the growth with MDA-MB-231 breast was 121%; with RXF 393 renal, 98.3%; in the assay on SF-268 CNS, 102%; in the assay with SF-295 CNS, 88.7%; with SF-539 CNS it was 98.7%; in the assay on UACC-257 melanoma, 110%. Further, the growth is 100% in the assay with M14 melanoma and 98.5% in the assay with HCT-15 colon.

Take `CN(C)CCN=c1nc2c(c(N)n1-c1ccccc1)c(=S)n(-c1ccccc1)c(=S)n2-c1ccccc1`: the growth was 67.6% in the assay on NCI-H23 lung; 82.3% with NCI-H226 lung; 58.5% in the assay with NCI-H322M lung; 6.19% (active) in the assay on HOP-62 NSCLC; 3.8% (active) in the assay on NCI-H460 lung; 34.2% with NCI-H522 lung. Also, the growth with A549/ATCC NSCLC is 35.3%; with 786-0 renal it was -83.5% (active); with COLO 205 colon, 6.65% (active); in the assay with DU-145 prostate, 45%; in the assay with K-562 leukemia, -11.4% (active); with MALME-3M melanoma, -89.5% (active). The growth with MDA-MB-231 breast is -13% (active); in the assay on RXF 393 renal, -39.1% (active); in the assay on SF-268 CNS it was 24%; in the assay on SF-295 CNS, -61.5% (active); in the assay on SF-539 CNS, -86.9% (active); in the assay with UACC-257 melanoma, -74.6% (active). The figures for the growth in the assay with M14 melanoma and with HCT-15 colon were -84.4% (active) and 18.8%, respectively.

Consider `N#CCCN1C/C(=C/c2ccc(Br)cc2)C(=O)/C(=C/c2ccc(Br)cc2)C1`, for which the growth with NCI-H23 lung is -30.8% (active); in the assay on NCI-H226 lung, -77.6% (active); in the assay with NCI-H322M lung it was -23.2% (active); in the assay with HOP-62 NSCLC, -59.4% (active); in the assay on NCI-H460 lung, -55.2% (active); in the assay on NCI-H522 lung it was -68.4% (active). For the same compound, the growth was -37.6% (active) with A549/ATCC NSCLC; -67.9% (active) in the assay on 786-0 renal; -93.9% (active) in the assay with COLO 205 colon; -48.4% (active) in the assay on DU-145 prostate; 3.42% (active) in the assay with K-562 leukemia; -48.4% (active) with MALME-3M melanoma. Besides, the growth in the assay with MDA-MB-231 breast is -39.4% (active); with RXF 393 renal, -89.1% (active); in the assay on SF-268 CNS it was -36.2% (active); in the assay with SF-295 CNS, -20.2% (active); in the assay on SF-539 CNS it was -55.1% (active); with UACC-257 melanoma it was -33.5% (active). The growth with M14 melanoma is -55.1% (active); with HCT-15 colon, 0.513% (active).

Consider `COc1cc2nc(Nc3cccc(NC(C)=O)c3)nc(N)c2cc1OC`, for which the growth with NCI-H23 lung is 135%; in the assay with NCI-H226 lung, 90.9%; with NCI-H322M lung, 120%; in the assay with HOP-62 NSCLC it was 94.4%; with NCI-H460 lung it was 110%; with NCI-H522 lung, 93.2%. For the same compound, the growth was 105% with A549/ATCC NSCLC; 94.7% in the assay on 786-0 renal; 109% with COLO 205 colon; 90.2% in the assay on DU-145 prostate; 103% in the assay on K-562 leukemia; 101% in the assay with MALME-3M melanoma. Moreover, the growth in the assay on MDA-MB-231 breast was 86.9%; in the assay on RXF 393 renal, 94.1%; with SF-268 CNS, 92.3%; with SF-295 CNS, 131%; in the assay with SF-539 CNS, 101%; with UACC-257 melanoma, 98.3%. In addition, in the assay on HCT-15 colon, the growth is 93.8%.

On to `COC(=O)[C@@H]1[C@H](O)[C@H](C)[C@H](O)[C@@](C)(O)/C=C\C=C(C)C(=O)Nc2c(C)c(OC(C)=O)c3c(c2O)C(=O)C(C)=C2OCOC(=C23)C(C)=C[C@@](C)(O)[C@H](O)[C@@H](C)[C@H]1OC(C)=O`, for which the growth is 101% with NCI-H23 lung; 109% in the assay on NCI-H226 lung; 125% in the assay with NCI-H322M lung; 111% in the assay with HOP-62 NSCLC; 127% in the assay on NCI-H460 lung; 105% in the assay on NCI-H522 lung. For the same compound, the growth in the assay with A549/ATCC NSCLC was 110%; with 786-0 renal it was 95.2%; in the assay on COLO 205 colon it was 112%; in the assay with DU-145 prostate, 85.5%; in the assay with K-562 leukemia it was 89%; with MALME-3M melanoma, 101%. Further, the growth with MDA-MB-231 breast was 98.8%; in the assay on RXF 393 renal, 104%; in the assay on SF-268 CNS it was 113%; with SF-295 CNS, 98%; in the assay on SF-539 CNS, 100%; in the assay with UACC-257 melanoma, 107%. Also, the growth in the assay with HCT-15 colon was 74.7%.

Regarding `COc1cc(Cl)cc(-c2nn(-c3cccc(NC(=O)Nc4cc(C(F)(F)F)cc(C(F)(F)F)c4)c3)cc2-c2ccncc2)c1`, the growth in the assay on NCI-H23 lung was -6.14% (active); in the assay with NCI-H226 lung, -5.97% (active); with NCI-H322M lung, 11%; in the assay on HOP-62 NSCLC, -41.1% (active); in the assay with NCI-H460 lung, 0.241% (active); in the assay with NCI-H522 lung, -15.6% (active). The growth in the assay with A549/ATCC NSCLC was 5.14% (active); with 786-0 renal, -26.9% (active); with COLO 205 colon it was -64% (active); with DU-145 prostate, 13.1%; in the assay with K-562 leukemia, 6.4% (active); in the assay on MALME-3M melanoma, -19.2% (active). Further, the growth is -75% (active) in the assay with MDA-MB-231 breast; -29.3% (active) in the assay with RXF 393 renal; 14.2% in the assay with SF-268 CNS; -43.2% (active) with SF-295 CNS; -17.7% (active) in the assay with SF-539 CNS; -25.6% (active) in the assay on UACC-257 melanoma. For the same compound, the values for the growth with M14 melanoma and with HCT-15 colon were 1.22% (active) and 6.21% (active), respectively.
